Shown are actives, neighbours in structure and some others; about 5.2% of the full set was active somewhere.
VDR inh = blocks the human vitamin D receptor. P11473. VDR-SRC2-3 peptide fluorescence polarization, 2 h. Potency, µM, inactives show max response, negative = inhibition, most hits filed as inhibitors. 400,000 tested, 0.93% active
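FP read-out; VDR + SRC2-3 coactivator peptide; 23 nl compound by pintool; 2 h RT incubation; reagents held at 4 deg C, protected from light.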
PLK1 PBD inh = blocks phosphopeptide binding to human PLK1 polo-box domain. Plk1 PBD binding of FITC phosphopeptide, fluorescence polarization. Potency, µM, inactives show max response, negative = inhibition, usual class: inhibitors. 360,000 tested, 2.8% active. AID 720504; also: series mostly up to about 57 µM; nearly all actives have a fitted effect of over 65% in size
TrxR1 inh = blocks rat thioredoxin reductase 1 | Potency, µM (titrated, usually from 114 µM), for inactives: at the highest dose activity change, negative = inhibition, most hits filed as inhibitors | recombinant rTrxR1, NADPH fluorescence consumption, selenite substrate | 390,000 tested, 1% active | O89049 | AID 588453; also: nearly all actives have a fitted effect of over 65% in size
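Rat TrxR1 (90 nM in the dispensed reagent) was pre-reduced with 400 uM NADPH for 5 min at room temperature, then incubated with compound for 15 min. After 400 uM selenite was added, NADPH fluorescence (Ex 340/Em 450 nm) was followed for 8 min.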
IDH1 R132H inh = blocks human mutant IDH1 R132H enzyme; Potency, µM (top dose mostly 76.6 µM), inactives show at the highest dose activity change, negative = inhibition, most hits filed as inhibitors; IDH1-R132H enzyme, NADPH consumption, diaphorase/resazurin fluorescence; 390,000 tested, 0.093% active; AID 602179; O75874; also: nearly all actives have a fitted effect of over 65% in size
Target sequence (O75874 whole entry R132H, stated change not applied): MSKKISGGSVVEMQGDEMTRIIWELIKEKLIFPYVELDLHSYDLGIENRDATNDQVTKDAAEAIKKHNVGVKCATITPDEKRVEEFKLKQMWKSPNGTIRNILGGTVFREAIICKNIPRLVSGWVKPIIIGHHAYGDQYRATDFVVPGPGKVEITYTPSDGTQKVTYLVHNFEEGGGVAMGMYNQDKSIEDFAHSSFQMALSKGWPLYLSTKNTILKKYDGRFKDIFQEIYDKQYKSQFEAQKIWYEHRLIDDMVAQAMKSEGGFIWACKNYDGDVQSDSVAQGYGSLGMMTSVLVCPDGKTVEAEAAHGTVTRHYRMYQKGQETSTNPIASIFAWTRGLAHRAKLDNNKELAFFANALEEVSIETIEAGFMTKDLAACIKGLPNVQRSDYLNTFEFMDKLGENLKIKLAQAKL
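IDH1-R132H (0.5 ug/mL) preincubated 30 min with compound, then NADPH (0.016 mM) and alpha-KG (2 mM) added; 80 min at RT, pH 7.5. Remaining NADPH coupled via diaphorase/resazurin to fluorescence (540/590 nm); concentration-response curves normalized to no-enzyme control.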
Sfp PPTase inh = inhibitors of Bacillus subtilis Sfp phosphopantetheinyl transferase; Potency, µM, inactives show largest response in the series, negative = inhibition, usual class: inhibitors; Biochemical Sfp PPTase activity, qHTS; 310,000 tested, 3.5% active; Q9F4F7;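 also: the enzyme is Sfp with the accession as filed and its product quenches rhodamine fluorescence; 0% = enzyme reaction without inhibitor and -100% = no enzyme wells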
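Buffer: 50 mM Hepes-Na pH 7.6, 10 mM MgCl2, 0.01% Nonidet P-40, 0.01% BSA. Enzyme 15 nM, pre-exposed to compound 15 min; substrates then added and fluorescence change tracked over 30 min.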
TrxR1 substrate = substrates of rat thioredoxin reductase 1 | O89049 | purified TrxR1 substrate turnover, NADPH consumption readout | Potency, µM (doses to about 114 µM), for the others: at the highest dose activity change, negative = substrate turnover | 390,000 tested, 0.01% active; also: nearly all actives have a fitted effect of over 50% in size
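Rat TrxR1, dispensed at 90 nM, was prereduced with 400 uM NADPH (final) for 5 min at ~22 deg C, then incubated with compound 15 min before 400 uM selenite. A first-read NADPH fluorescence drop versus no-compound background flagged substrates.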
* hit, by the source's call; u = inconclusive; x = not tested or not shown; ! = not confirmed by another sample; [ ] = another dose, or the depositor's remark. Calls follow the shape of the dose curve; as a rule, active = well fitted curve in the direction sought with a large enough effect; inconclusive = small, poorly fitted or top-dose-only effect, or another doubt; inactive = no such curve, though single readings can be large; an effect the other way counts as inactive or inconclusive. Unless noted, % is scaled to controls: 0 for no effect and ±100 for the full control effect; potency is read from the fitted curve at half-maximal effect.

SMILES	VDR inh	PLK1 PBD inh	TrxR1 inh	IDH1 R132H inh	Sfp PPTase inh	TrxR1 substrate
Cc1c(NC(=O)c2cc(-c3cccc(Cl)c3)on2)c(=O)n(-c2ccccc2)n1C	-3.9%	-17.3%	26.9%	-0.4%	3.8%	4.2%
CCCCC(=O)N(C)c1c(C)nc2ccc(C(=O)N3CCN(C(=O)c4ccco4)CC3)cn12	x	-16.1%	x	x	x	x
COc1cc2c(c(OC)c1OC)-c1c(cc3c(c1OC)OCO3)CC(C)C(C)(O)C2OC(=O)c1ccccc1 (configuration not stated)	13.9%	x	x	x	5.4%	x
Cc1ccc(-c2c[nH]c(=S)n2-c2ccccc2)cc1	-4.2%	-18.7%	-22.6%	8.5%	20µM*	-8.1%
Cc1cccc(N2CCN(C(=O)c3cccc(-n4c(C)nc5cccnc54)c3)CC2)c1C	16.6%	x	2.2%	3.2%	x	-6.0%
CC1(C(=O)NS(=O)(=O)c2ccc3ccccc3c2)CCN1C(=O)Cc1ccc(-c2ccccc2)cc1 (configuration not stated)	x	42.3µM*	x	x	x	x
COc1ccccc1N1CCN(CCn2c(=O)c3c(c4ccccc4n3C)n(C)c2=O)CC1	44.7µM*!	x	x	x	15.3%	x
S=c1nc(-c2ccccc2)[nH]n1-c1ccccc1	-30.6%	0.0%	-8.5%	0.0%	39.8µM*	9.3%
COc1cc2c(=O)n(Cc3ccco3)c(=O)n(CC(=O)c3cccc(Br)c3)c2cc1OC	5.3%	-4.7%	-14.8%	9.6%	79.4µM*	6.3%
Cc1c(Cl)c(C(=O)NNC(=S)NCc2ccco2)nn1C	15.8%	-22.5%	-0.4%	3.8%	17.0%	-0.1%
COc1ccc(-n2[nH]c3c4c(ncc3c2=O)CCCCC4)cc1	3.5%	x	x	x	22.0%	x
COC(=O)c1c(NC(=O)CC2Nc3cc(C)c(C)cc3NC2=O)sc(C)c1C (configuration not stated)	-17.2%	u	-9.5%	0.5%	56.2µM*	-5.9%
NC(=O)/C(=C/c1ccco1)C(N)=S	-18.2%	u	u	0.4%	17.8µM*	9.1%[57.1 µM]
C=CCn1c(=O)[nH]c2nc3cc(N=CN(C)C)c(C)cc3nc2c1=O	-9.3%	u	10.5%	3.0%	50.1µM*	-2.6%
CCc1ccc(C(=O)Cc2cc3cccc(OC)c3oc2=O)cc1	-9.3%	-9.7%	15.5%	-1.2%	0.7%	-1.5%
O=C(c1cnccn1)N1CCC[C@@]2(CCN(c3cccc(-c4ccccc4)c3)C2)C1	28.2µM*	x	x	x	-26.0%	x
Nc1c(C(=O)Nc2ccccc2)sc2nc(N3CCOCC3)c3c(c12)CCCC3	x	u	x	-4.2%	x	x
Cc1ccc(CNC(=O)c2ccc(NC(=O)N3CCSc4ncccc43)cc2)cc1	-9.5%	x	13.4%[57.1 µM]	-12.2%	x	0.6%[57.1 µM]
CCN(CC)C(=O)CSc1nc2ccsc2c(=O)n1CCCC(=O)NCCc1ccc(S(N)(=O)=O)cc1	u	3.77µM*	16.7%	-0.4%	11.1%	-7.3%
CC(Cl)C(=O)NNc1cccc(Cl)n1 (configuration not stated)	13.7%	-25.2%	u	-2.3%	50.1µM*	9.7%[57.1 µM]
O=S(=O)(CCSc1ccccn1)c1nc2ccccc2s1	u	6.7µM*	14.1µM*	6.2%	-13.6%	-3.2%
Cc1ccccc1CN1CCc2c(OCC(=O)N3CCCCC3)cccc2C1=O	-29.9%	29.9µM*	-2.3%[57.1 µM]	0.1%	13.0%	1.1%[57.1 µM]
COc1ccc2c(c1)O[C@H](c1ccc3c(c1)OCO3)[C@@H](OC(=O)NCc1ccco1)C2=O	u	x	x	x	89.1µM*	x
CCc1cccc(OCC(=O)N(C)CC(=O)Nc2cccc(F)c2)c1	-5.6%	2.6%	13.0%	1.3%	x	15.7%
CC(C)(C)NC(=O)C(c1c[nH]c2ccccc12)N(C(=O)Cn1nnc(-c2ccc(F)cc2)n1)c1cccc(O)c1 (configuration not stated)	u	26.7µM*	6.8%	-4.4%	15.2%	-1.9%
SMILES	VDR inh	PLK1 PBD inh	TrxR1 inh	IDH1 R132H inh	Sfp PPTase inh	TrxR1 substrate
O=C(O)c1cccc(N2C(=O)C3CC=C(Cl)CC3C2=O)c1 (configuration not stated)	u	23.8µM*	23.6%[57.1 µM]	4.3%	-5.3%	6.0%[57.1 µM]
Cc1ccc(NC(=O)CSc2nnc(-c3ccco3)c(-c3ccco3)n2)cc1	u	26.7µM*	1µM*	6.0%	8.91µM*	-12.7%
COc1ccc(-c2cc(C(=O)N3CCN(c4ncccn4)CC3)c3ccccc3n2)cc1	8.0%	0.9%	-7.9%	5.5%	x	63.0%
CCc1nc2c(OCC(=O)C(C)(C)C)cccn2c1N(C)C(=O)C(C)C	x	-20.6%	x	x	x	x
Cc1ccc(NC(=O)CN2C(=O)S/C(=C\c3cccn3-c3cccc(C(=O)O)c3)C2=O)c(C)c1	-9.6%	23.8µM*	-5.4%[57.1 µM]	-7.5%	50.1µM*	13.2%[57.1 µM]
Cc1cc(N)c2cc(NC(=O)Nc3ccc4nc(C)cc(N)c4c3)ccc2n1	-4.3%	x	x	x	7.94µM*	x
Cc1ccc(CN2CCSc3ccc(C(=O)NCCc4ccccc4)cc32)cc1	-23.0%	x	26.3%	-3.5%	x	39.6%
CN(C)c1ccc(C=C2C(=O)OC(C)(C)OC2=O)cc1	-7.7%	u	-14.5%[57.1 µM]	-3.3%	-10.6%	-0.4%[57.1 µM]
COc1ccc(Cl)cc1S(=O)(=O)n1c([N+](=O)[O-])cnc1C	-8.1%	-3.1%	5.4%	5.5%	70.8µM*	-6.9%
CCOC(=O)C1=C(C)NC(=S)NC1c1ccc(-c2ccc(Cl)cc2)o1 (configuration not stated)	-21.4%	-12.1%	u	-0.3%	14.1µM*	-3.3%
N#Cc1cccc(S(=O)(=O)N2CCN(c3nc(-c4cccs4)nc4ccccc34)CC2)c1	10.2%	x	9.2%	x	x	3.9%
O=C(NC1CCCCC1)C(c1cccnc1)N(C(=O)c1csnn1)c1ccc(F)cc1 (configuration not stated)	-15.8%	-18.4%	24.3%[57.1 µM]	8.2%	-5.6%	5.4%[57.1 µM]
O=S1(=O)C=C(Sc2nc3cc(Cl)ccc3o2)c2ccccc21	u	6.7µM*	2.82µM*	-0.1%	u	7.6%[57.1 µM]
CCN(C(=O)COC(=O)CSc1ccc([N+](=O)[O-])cc1)C1CCS(=O)(=O)C1 (configuration not stated)	u	7.52µM*	-29.6%	-1.8%	14.0%	-14.4%
CN[C@H](CC(=O)O)C(=O)O	-1.3%	-12.8%	9.7%[57.1 µM]	-4.6%	100µM*	8.7%[57.1 µM]

From PubChem BioAssay
